# Screening data deposited in PubChem by National Center for Advancing Translational Sciences (NCATS).
# Lassa entry inh: qHTS for Inhibitors of binding or entry into cells for Lassa Virus; Lassa virus pseudotype entry inhibition, cell reporter; Potency, µM (series often up to 37.9 µM), for the others: at the highest dose activity change, negative = inhibition, usual class: inhibitors; 1.2% of 300,000 active; AID 540256, 2011; calls by dose curve; tested in HEK293 cells; further: potency means the concentration at half of the fitted maximal effect; on the % scale 0 is the no-effect control and ±100 the full control effect; nearly all actives have a fitted effect of over 50% in size
# Vaccinia mCherry: qHTS for Stage-Specific Inhibitors of Vaccinia Orthopoxvirus: mCherry Reporter Primary qHTS. Vaccinia virus mCherry reporter infection, fluorescence. Potency, µM (top dose mostly 36.5 µM), inactives show top-dose activity change, negative = inhibition, usual class: inhibitors. AID 720579, 2013. 0.63% of 310,000 active; calls by dose curve; tested in A549 cells; further: potency means the concentration at half of the fitted maximal effect; on the % scale 0 is the no-effect control and ±100 the full control effect; nearly all actives have a fitted effect of over 35% in size
# Shiga inhibitor: A qHTS for Small Molecule Inhibitors of Shiga Toxin; Vero cells, Shiga toxin protein synthesis inhibition reporter; inhibition, % at 38.7 µM; 9.2% of 290,000 active; in the data active means inhibition mostly above about 28%, no sharp cut-off; inactive means mostly below about 43%; further: 0% is about no effect
# Cycloheximide cs: Cycloheximide Counterscreen for Small Molecule Inhibitors of Shiga Toxin; cell reporter, cycloheximide protein synthesis inhibition counterscreen; max response, %; 12% of 300,000 active; in the data active means max response mostly above about 13%, no sharp cut-off; inactive means mostly below about 14%; further: read at 38.3 µM for the half of the compounds with a filed dose; 0% is about no effect
# MARV entry inh: qHTS for inhibitors of binding or entry into cells for Marburg Virus. Marburg virus pseudotyped entry inhibition, cell reporter. AID 540276, 2011. Potency, µM (titrated, usually from 37.8 µM), for the others: at the highest dose activity change, negative = inhibition, most hits filed as inhibitors. 1.8% of 300,000 active; calls by dose curve; tested in HEK293 cells; further: potency means the concentration at half of the fitted maximal effect; on the % scale 0 is the no-effect control and ±100 the full control effect
# VACV Venus inh: qHTS for Stage-Specific Inhibitors of Vaccinia Orthopoxvirus: Venus Reporter Primary qHTS; Vaccinia virus Venus reporter expression, fluorescence; Potency, µM (doses to about 36.5 µM), inactives show at the top dose activity change, negative = inhibition, usual class: inhibitors; 0.46% of 330,000 active; calls by dose curve; tested in A549 cells; further: potency means the concentration at half of the fitted maximal effect; on the % scale 0 is the no-effect control and ±100 the full control effect; nearly all actives have a fitted effect of over 30% in size
# * hit, by the source's call; i = inactive; u = inconclusive; x = not tested or not shown; + = active, no number; [ ] = remark or other dose. The entries come from a sample that favours hits as a whole.
SMILES,Lassa entry inh,Vaccinia mCherry,Shiga inhibitor,Cycloheximide cs,MARV entry inh,VACV Venus inh
O=C(Nc1ccc(NC(=O)c2ccco2)nc1)c1cccc(F)c1,10µM*,-10%,82*,40*,u,-9%
C=C1NN(Cc2ccccc2)C(=O)N1c1ccc(OCc2ccccc2)cc1,x,i,x,x,x,-12%
Cc1ccc(-n2nnnc2SCc2nnc(-c3ccccc3Br)o2)cc1,-6%,i,23,2,13%,-20%
CCc1ccccc1NC(=O)CCc1nc(-c2cccs2)no1,7%,x,48*,20,-1%,x
CN1CCN(c2ccc(NC(=O)c3ccc([N+](=O)[O-])o3)cc2Cl)CC1,u,13µM*,55,29*,11µM*,u
COc1ccc(Cl)cc1C(=O)Nc1ccc2c(c1)OCCO2,x,x,36*,30*,x,x
COC(=O)c1ccc2nc(NC(=O)CSCC(=O)OCC(=O)c3ccccc3)sc2c1,3%,i,34,36*,21%,-5%
Cc1ccc(C)c(N2CCN(C(=O)CCc3nnc4n(C)c(=O)c5ccccc5n34)CC2)c1,x,-13%,x,x,9%[46.1 µM],-7%
Cc1[nH]c2ccccc2c1C(=O)CSc1cccc[n+]1[O-],0%,i,-9,-2,-2%[46.1 µM],-11%
CN1c2ccccc2[C@@]2(O)C(=O)[C@@]1(C)[C@H]1Cc3ccccc3[C@H]12,x,x,x,x,0%[14.2 µM],x
CCC1CN(CCNC(=O)c2cccc3nccnc23)Cc2cc(OC)ccc2O1 (stereo not given),x,-8%,x,x,x,1%
Cc1c(C(=O)Nc2ccccn2)oc2ccccc12,-8%,x,109*,47*,u,x
Clc1ccc(-n2ncc3c(NCCN4CCOCC4)ncnc32)cc1,u,x,121*,43*,-16%,u
CCC(NC(=O)c1[nH]c(C)c(C(C)=O)c1C)c1ccc(Br)cc1 (stereo not given),u,i,10,-2,8.9µM*,-11%
Fc1ccc(OCCOCCN2CCCC2)cc1,5%[46.1 µM],-11%,x,x,u,9%
COc1cccc(C(=O)Nc2ccc(NC(=O)Cc3ccccc3)cc2)c1,-12%[46.1 µM],-21%,-9,-3,-12%[46.1 µM],-17%
CC1=NN(C(=O)c2nn(C)cc2Br)C(O)(C(F)(F)F)C1 (stereo not given),4%,-28%,60*,35*,13%,-14%
CCc1ccc(NC(=O)CSc2nncn2-c2cccnc2)cc1,u,-3%,151*,32*,u,1%
CCCn1c(O)c2ccc(C(=O)N=NC(=O)c3cccnc3)cc2c1O,6%,-3%,-26,1,13%,8%
CC1(C)Cc2nc3sc4c(SCC(=O)O)ncnc4c3cc2CO1,x,x,-7,2,x,x
Cc1nc(Cl)sc1C(=O)Nc1ccccc1,u,u,21,11*,17%,u
CC(=O)Nc1nonc1-c1nnc(SCC(=O)Nc2ccc(F)cc2F)n1-c1ccccc1,-6%[46.1 µM],-1%,x,x,6%[46.1 µM],-6%
Cc1cccc(N2CCN(C(=O)CS(=O)(=O)Cc3nc(-c4ccccc4C)oc3C)CC2C)c1 (stereo not given),-26%[46.1 µM],-9%,x,x,u,-3%
CCn1cnc2cc(NCc3ccc(OC)cc3)ccc21,18%,x,46,27,u,x
Clc1ccc(-c2nn3c(-c4cc(-c5ccccc5)n[nH]4)nnc3s2)cc1,x,21%,x,x,x,-14%
SMILES,Lassa entry inh,Vaccinia mCherry,Shiga inhibitor,Cycloheximide cs,MARV entry inh,VACV Venus inh
COC(=O)C1=C(C)OC(N)=C(C#N)[C@H]1c1ccc(OC)c(OC)c1OC,x,x,x,x,7%,x
CSc1ncc(CN2CCN(C3CCCCC3)C(CCO)C2)cn1 (stereo not given),17%[46.1 µM],-5%,3,2,4%[46.1 µM],-8%
O=C(NNC1=NS(=O)(=O)c2ccccc21)c1ccc([N+](=O)[O-])cc1,7.9µM*,-3%,-24,-2,u,-3%
CCOc1ccc(Nc2nc(C)c(NC(=O)c3cccc(OC)c3)c(Nc3ccc(OCC)cc3)n2)cc1,3%[46.1 µM],i,x,x,11µM*,-16%
NC(=O)[C@@H]1CCCN1C(=O)c1ccc2oc(CCc3ccccc3)nc2c1,-1%,u,40*,43*,13%,-23%
CC(C)Sc1nnc(Nc2ccccc2)s1,1%,x,143*,37*,u,-21%
O=C(CSCc1ccccc1)NCCc1ccc(F)cc1,3%[46.1 µM],i,30,17*,-4%[46.1 µM],-15%
COc1ccccc1-c1cc(C(=O)NC(C)C)no1,u,x,83*,34*,u,x
C/C(N)=C(/C#N)C(=O)COC(=O)c1cccc2ccccc12,-4%,14%,95*,37*,9%,-15%
CCc1cccc(C)c1NS(=O)(=O)c1cc2[nH]c(=O)c(=O)[nH]c2cc1C,18%[46.1 µM],0%,x,x,x,2%
COC(=O)c1ccc(COC(=O)c2ccccc2OC)cc1,x,i,97*,67*,x,2%
O=C(N/N=C/c1ccc2c(c1)OCO2)C1CC1,x,x,49*,37*,x,x
COc1ccc(CN(C(=O)CSc2nnc(-c3c[nH]c4ccccc34)o2)c2ccc(F)cc2)cc1OC,7.1µM*,10µM*,51*,41*,u,10µM*
COC(c1ccccc1)c1nnc(CCC(=O)NCCc2ccc(Cl)cc2)o1 (stereo not given),x,x,3,1,x,x
O=C(c1ccccc1)N1N=C(C(F)(F)F)CC1(O)c1ccc(F)cc1 (stereo not given),-15%,-14%,59*,25*,-19%,-10%
Cc1nn(-c2ccc(N3CCOCC3)nn2)c(C)c1CCC(=O)Nc1ccc(F)cc1,x,x,10,21*,x,x
COc1cccc(/C=C/c2ccc3cccc(O)c3n2)c1OC,x,u,127*,58*,x,u
Cc1ccc2[nH]c(=O)c(CN(Cc3ccccc3)Cc3nnnn3C3CCCC3)cc2c1,-38%,u,92*,40*,18µM*,-4%
Cc1c(C(=O)N(C)C)sc2c1c(=O)n(-c1ccc(Cl)cc1)c(=O)n2CC(=O)C(C)(C)C,22%[46.1 µM],5%,x,x,x,-3%
CC(C)CN1CC(C(=O)O)CC1=O (stereo not given),8%,-4%,-2,-3,28%[46.1 µM],9%
COc1cccc(NC(=O)CN(C)C(=O)c2cccc(S(=O)(=O)N3c4ccccc4CC3C)c2)c1 (stereo not given),u,-14%,x,x,u,u
Cc1cc(C)c2nc(N(CCCN(C)C)C(=O)C3=COCCO3)sc2c1,u,-13%,x,x,20µM*,u
O=C(NCC(=O)N1CCOCC1)c1ccc(Cl)cc1,x,x,35,18*,x,x
COC(=O)[C@@H]1CCCN1C(=O)c1c(OC)cc(=O)n2c1CCN(Cc1ccc3c(c1)OCCO3)CC2,x,-7%,x,x,x,-9%
